The text below walks through data of PubChem BioAssay (NCATS).

“And” between values parts separate entries of the source, which are not always exact repeats. Equal entries are not always repeated. Records with an inconclusive call do not appear. More than one record can exist for a structure, and the calls need not agree. The source made the active and inactive calls. Unless noted, calls come from the whole dose curve; as a rule, active = well fitted curve in either direction with a large enough effect (not every such curve was filed as active); inconclusive = small, poorly fitted or top-dose-only effect, or another doubt; inactive = flat fitted curve, though single readings scatter.

The target of assay [1] is Lysosomal acid glucosylceramidase (Homo sapiens) (UniProt P04062). As to the kind of experiment: Glucocerebrosidase-p2 (AID 348; in the data active = potency below about 10 µM; note: potency is the fitted concentration of half-maximal effect). Particulars: purified GBA, blue fluorogenic substrate, 40 min. Put shortly:
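Normal human glucocerebrosidase (0.2 nM) with blue fluorogenic substrate (80 uM final) in citrate/phosphate pH 5.9 with 10mM sodium taurocholate, 0.01% tween-20; 40 min RT, NaOH/glycine stop; fluorescence Ex 365/Em 440; AC50 from a titration from 0.6 nM upwards.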

Assay [2] deals with Cytochrome P450 1A2 (Homo sapiens) (UniProt P05177). The assay can be described thus: p450-cyp1a2 (AID 410; calls by dose curve; note: potency is the fitted concentration of half-maximal effect;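 for activity change, negative = inhibition: -100% = full effect of reference inhibitor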). Put shortly:
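Read-out is luminescence from luciferin produced by CYP1A2 demethylation of Luciferin-ME (100uM, at Km). Detection reagent stopped the 60 min NADPH-dependent reaction; signals were normalized to 57 uM furafylline.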

Assay [3] in a line: NFAT Signaling Pathway (AID 444).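 Note: carbachol stimulus at about its EC50 of 1 µM final; % is set by controls: 0 for no effect and ±100 for the full control effect.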 The following applies: Jurkat NFAT-bla M1, carbachol, beta-lactamase ratio, 5 h; at 38 µM (top of the series) unless noted. Put shortly: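 Jurkat cells carrying an NFAT-driven β-lactamase reporter and co-transfected muscarinic M1 receptor were treated with compound plus carbachol (1 uM final, an EC50 level) for 5 h at 37 °C. CCF4 loading followed for 1 h at RT; 460/530 nm ratio gave %activity.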

Assay [4] can be described thus: Stat Signaling Pathway (AID 446).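 Note: ME-180 cervical cancer cells given 40 pM IL-6 alongside compound; SIE-controlled beta-lactamase reporter measured as 460/530 nm FRET emission ratio; % is set by controls: 0 for no effect and ±100 for the full control effect.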 Particulars: ME-180 SIE beta-lactamase reporter, IL-6 stimulated, 5 h; at 38 µM (top of the series) unless noted. An outline of the steps: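 Overnight-plated ME-180 cells bearing a STAT Inducible Element beta-lactamase reporter; 5 h co-exposure to compound and 40 pM IL-6; values normalized to 300 pM IL-6 and 125 nM JAK inhibitor controls.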

The target of assay [5] is Glucocorticoid receptor (Homo sapiens) (UniProt P04150). The assay can be described thus: GR-GFP Redistribution (AID 450;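 active = compounds whose dose series gives a full or clear partial fitted curve of increased nuclear translocation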; note: potency is the fitted concentration of half-maximal effect). The following applies: U2OS GR-GFP nuclear translocation, laser cytometry, 2 h.
The target is the same in assay [6]. The assay can be described thus: GR-EFC Redistribution (AID 451; calls by dose curve; note: potency is the fitted concentration of half-maximal effect). Particulars: CHO-K1 GR-EFC translocation, beta-gal luminescence, 2 h. Put shortly:
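CHO-K1 cells stably expressing nuclear-localized β-gal enzyme acceptor and GR fused C-terminally to the enzyme donor fragment; ligand-driven nuclear translocation restores β-gal by complementation. Compounds titrated up to 46 uM final, 2 h at 37 °C; luminescence read.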

For assay [7], the target named is Mitogen-activated protein kinase 10 (Mus musculus) (UniProt Q61831). As to the kind of experiment: JNK3 AlphaScreen Assay (AID 530).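 Note: kinase came from lysate of stimulated human HepG2 cells; signal reports phosphorylation of biotinylated GST-cJun 1-79 at Ser73 with 10 µM ATP; % is set by controls: 0 for no effect and ±100 for the full control effect.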 Put shortly:
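Biotinylated GST-cJun(1-79) served as substrate for JNK3 in HepG2 lysates stimulated with IL-1beta and TNF-alpha. ATP was 10 uM final, pH 7.6. Ser73 phosphorylation was quantified by AlphaScreen (680 nm excitation).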
(In general: In Alpha technology, singlet oxygen from a donor bead excites a nearby acceptor bead.)

Assay [8] can be described thus: AP1 Signaling Pathway (AID 357). Note: % is set by controls: 0 for no effect and ±100 for the full control effect. Particulars: ME-180 (cervical carcinoma) AP-1-bla reporter, EGF-induced, beta-lactamase ratio, 5 h; at 38 µM (top of the series) unless noted. An outline of the steps: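 Read-out was the 460nm/530nm emission ratio (excitation 405nm) after CCF4 loading for 2.5 hours at room temperature. Cells carried an AP-1-driven beta-lactamase reporter, were stimulated with EC50 EGF plus compound for 5 hours, and AC50 values came from titrations.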

Sequence of Cytochrome P450 1A2 (Homo sapiens) (P05177 whole entry, looked up): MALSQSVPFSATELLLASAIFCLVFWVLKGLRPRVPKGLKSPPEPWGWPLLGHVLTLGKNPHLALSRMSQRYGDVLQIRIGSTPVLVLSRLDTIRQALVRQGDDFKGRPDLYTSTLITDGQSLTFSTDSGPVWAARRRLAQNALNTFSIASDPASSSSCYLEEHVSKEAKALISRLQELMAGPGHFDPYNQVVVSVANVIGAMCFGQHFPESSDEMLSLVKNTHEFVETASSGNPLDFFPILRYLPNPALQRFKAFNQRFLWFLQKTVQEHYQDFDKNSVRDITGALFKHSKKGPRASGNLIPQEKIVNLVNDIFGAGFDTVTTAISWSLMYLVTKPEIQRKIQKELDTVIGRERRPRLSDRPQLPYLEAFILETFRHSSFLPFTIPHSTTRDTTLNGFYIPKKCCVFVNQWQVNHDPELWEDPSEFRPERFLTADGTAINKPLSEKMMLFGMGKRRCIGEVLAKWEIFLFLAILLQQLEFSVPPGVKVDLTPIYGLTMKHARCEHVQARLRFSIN
Sequence of Glucocorticoid receptor (Homo sapiens) (P04150 whole entry, looked up): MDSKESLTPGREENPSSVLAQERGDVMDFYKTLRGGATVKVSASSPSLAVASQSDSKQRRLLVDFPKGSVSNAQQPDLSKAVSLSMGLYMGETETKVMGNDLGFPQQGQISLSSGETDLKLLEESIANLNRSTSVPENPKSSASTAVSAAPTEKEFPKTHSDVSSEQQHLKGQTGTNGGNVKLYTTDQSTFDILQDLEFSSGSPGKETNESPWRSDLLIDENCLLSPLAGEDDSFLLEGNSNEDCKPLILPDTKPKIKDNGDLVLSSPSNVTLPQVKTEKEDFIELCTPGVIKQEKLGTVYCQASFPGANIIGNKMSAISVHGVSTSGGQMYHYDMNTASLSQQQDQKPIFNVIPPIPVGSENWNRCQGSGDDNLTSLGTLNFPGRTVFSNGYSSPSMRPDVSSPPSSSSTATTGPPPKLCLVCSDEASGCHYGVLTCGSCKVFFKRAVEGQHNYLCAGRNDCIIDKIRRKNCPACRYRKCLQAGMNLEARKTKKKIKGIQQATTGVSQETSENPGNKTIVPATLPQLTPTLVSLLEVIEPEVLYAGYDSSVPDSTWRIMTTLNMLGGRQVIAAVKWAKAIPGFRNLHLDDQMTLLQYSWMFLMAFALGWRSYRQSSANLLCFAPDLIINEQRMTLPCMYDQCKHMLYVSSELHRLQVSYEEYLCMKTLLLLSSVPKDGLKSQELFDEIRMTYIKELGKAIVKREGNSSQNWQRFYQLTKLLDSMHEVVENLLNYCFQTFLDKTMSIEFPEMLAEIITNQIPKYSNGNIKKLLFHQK
Sequence of Lysosomal acid glucosylceramidase (Homo sapiens) (P04062 whole entry, looked up): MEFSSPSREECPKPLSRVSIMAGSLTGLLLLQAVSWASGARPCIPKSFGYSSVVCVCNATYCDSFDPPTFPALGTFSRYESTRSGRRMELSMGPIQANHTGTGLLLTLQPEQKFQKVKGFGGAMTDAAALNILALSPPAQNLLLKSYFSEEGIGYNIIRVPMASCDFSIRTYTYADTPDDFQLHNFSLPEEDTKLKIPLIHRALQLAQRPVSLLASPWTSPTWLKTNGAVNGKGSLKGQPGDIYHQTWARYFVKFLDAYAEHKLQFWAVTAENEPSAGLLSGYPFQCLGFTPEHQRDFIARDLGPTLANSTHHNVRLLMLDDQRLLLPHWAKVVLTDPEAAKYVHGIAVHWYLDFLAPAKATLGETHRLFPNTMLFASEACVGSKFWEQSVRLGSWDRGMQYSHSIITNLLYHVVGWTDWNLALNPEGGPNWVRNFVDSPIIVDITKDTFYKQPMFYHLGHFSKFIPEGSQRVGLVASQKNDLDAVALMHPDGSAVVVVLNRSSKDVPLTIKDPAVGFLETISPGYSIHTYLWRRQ

For the molecule `O=c1[nH]c(=S)[nH]c(-c2ccccc2)c1Cc1c(O)ccc2ccccc12`, the Potency in assay [1] was > 11.4 µM (inactive); in assay [2], 1 µM (active); in assay [5] it was > 46 µM (inactive); in assay [6] it was > 9.22 µM (inactive). Besides, the activity change, negative = inhibition in assay [3] was 15.8% [at 7.69 µM] (inactive); in assay [7] it was 0.827% [at 11.4 µM] (inactive). Also, the activity, negative = inhibition in assay [4] was -12.5% [at 7.69 µM] (inactive).
Take `Oc1ccc(Cn2cc[nH]c2=S)cc1`: the activity change, negative = inhibition was -3.65% (inactive) in assay [8] and 3.63% (inactive) in assay [3]. The Potency was 6.31 µM (active) in assay [2], > 46 µM (inactive) in assay [5] and > 46 µM (inactive) in assay [6]. Moreover, the activity, negative = inhibition in assay [4] is 25% (inactive). For the same molecule, in assay [7], the molecule was classed as inactive.
`S=C(S)N1CCCC1`: the activity change, negative = inhibition in assay [8] is 12.8% (inactive); in assay [3], -9.46% (inactive). In addition, the Potency is 31.6 µM (active) and 12.6 µM (active) in assay [2]; > 46 µM (inactive) in assay [5]; > 46 µM (inactive) in assay [6]. Also, the activity, negative = inhibition in assay [4] was 7.91% (inactive).
For the molecule `CCCCCCC/C=C\CCCCCCCCC(=O)O`, the activity change, negative = inhibition is 12.5% (inactive) in assay [8] and -3.56% (inactive) in assay [3]. Also, the Potency in assay [2] was 31.6 µM (active); in assay [5], > 46 µM (inactive); in assay [6], > 46 µM (inactive). The activity, negative = inhibition in assay [4] is -1.08% (inactive).
In the case of `Nn1nnc2ccccc21`, the activity change, negative = inhibition in assay [8] was 1.19% (inactive); in assay [3] it was 4.59% (inactive). The Potency in assay [2] was 12.6 µM (active); in assay [5], > 46 µM (inactive); in assay [6] it was > 46 µM (inactive). Further, the activity, negative = inhibition in assay [4] is 9.14% (inactive). Further, the molecule was called inactive in assay [7].
In the case of `CCSC(=N)N`, the activity change, negative = inhibition in assay [8] was -24.3% (inactive); in assay [3], 1.19% (inactive). Besides, in assay [2], the Potency entry was “inactive”. Moreover, the activity, negative = inhibition in assay [4] was 9.06% (inactive). Also, the Potency in assay [5] and in assay [6] was > 46 µM (inactive) each time.
As for `c1ccc2nc(C3=NCCN3)ccc2c1`, the activity change, negative = inhibition in assay [8] is -2.57% (inactive); in assay [3], -13% (inactive). In addition, the Potency is 5.01 µM (active) and 794 nM (active) in assay [2]; > 46 µM (inactive) in assay [5]; > 46 µM (inactive) in assay [6]. Also, the activity, negative = inhibition in assay [4] was 0.247% (inactive). The call in assay [7] was inactive.
Turning to `O=c1ccc2c(OCCCCc3ccccc3)c3ccoc3cc2o1`, the activity change, negative = inhibition in assay [8] is -12.4% (inactive); in assay [3], -20.3% (inactive). In addition, the results for the Potency in assay [2], in assay [5] and in assay [6] were 0.501 µM (active), > 46 µM (inactive) and > 46 µM (inactive), respectively. Also, the activity, negative = inhibition in assay [4] is 3.59% (inactive).
Turning to `CCn1c(=O)[nH]c2cc(Cl)c(Cl)cc21`, the figures for the activity change, negative = inhibition in assay [8] and in assay [3] were 0.191% (inactive) and -27.1% (inactive), respectively. The Potency in assay [2] was 1.26 µM (active) and 251 nM (active); in assay [5], > 46 µM (inactive); in assay [6] it was > 46 µM (inactive). Further, in assay [4], the activity, negative = inhibition was -18.6% (inactive).
As for `NC(N)=NC(N)=Nc1cccc(Cl)c1`, the figures for the activity change, negative = inhibition in assay [8] and in assay [3] were -8.78% (inactive) and 7.69% (inactive), respectively. In assay [2], the Potency entry was “inactive”. In assay [4], the activity, negative = inhibition was 15.9% (inactive). Besides, the Potency in assay [5] and in assay [6] was > 46 µM (inactive) in each case. Also, the outcome in assay [7] was inactive.
With `N#C/C(=C\c1ccc(O)c(O)c1)C(=O)NCCCNC(=O)/C(C#N)=C/c1ccc(O)c(O)c1`, the activity change, negative = inhibition was -12.1% (inactive) in assay [8] and 7.05% (inactive) in assay [3]. Also, the Potency entry in assay [2] is “inactive”. Further, the activity, negative = inhibition in assay [4] was -7.91% (inactive). Further, the Potency in assay [5] and in assay [6] was > 46 µM (inactive) in each case.
Take `Cn1cc(C(=O)OCC2CCN(CCNS(C)(=O)=O)CC2)c2ccccc21`: the activity change, negative = inhibition in assay [8] is -4.52% (inactive); in assay [3] it was -2.1% (inactive). The Potency in assay [2] was 12.6 µM (active) and 15.8 µM (active); in assay [5] it was > 46 µM (inactive); in assay [6], > 46 µM (inactive). In addition, the activity, negative = inhibition in assay [4] was -18.9% (inactive). The result in assay [7] was inactive.
Regarding `[Li+]`, the activity change, negative = inhibition in assay [8] is 3.61% (inactive); in assay [3], 1.3% (inactive). The Potency result in assay [2] is “inactive”. The activity, negative = inhibition in assay [4] is -7.38% (inactive). For the same molecule, the Potency in assay [5] and in assay [6] was > 46 µM (inactive) in each case. The call in assay [7] was inactive.
Regarding `Nc1nc2ccc(Cl)cc2c2nc(-c3ccco3)nn12`, the activity change, negative = inhibition is -6.92% (inactive) in assay [8] and 19.6% (inactive) in assay [3]. Moreover, the Potency in assay [2] was 631 nM (active) and 63.1 nM (active); in assay [5], > 46 µM (inactive). Further, the activity, negative = inhibition in assay [4] is 3.22% (inactive).
Regarding `O=C(OCCN1CCOCC1)C1(c2ccccc2)CCCCC1`, in assay [8], the activity change, negative = inhibition is -11.4% (inactive). In addition, the Potency in assay [2] was 31.6 µM (active); in assay [5], > 46 µM (inactive); in assay [6], > 46 µM (inactive).
Regarding `COc1ccc2c(c1)c(CC(=O)O)c(C)n2Cc1ccc(Cl)cc1`, the activity change, negative = inhibition is -18.2% (inactive) in assay [8] and -4.65% (inactive) in assay [3]. Moreover, the Potency was 31.6 µM (active) in assay [2], > 46 µM (inactive) in assay [5] and > 46 µM (inactive) in assay [6].
For the molecule `NCCCNCCCCNCCCN`, in assay [8], the activity change, negative = inhibition is 11.4% (inactive). The Potency result in assay [2] was “inactive and 15.8 µM (active)”; in assay [5] it was > 46 µM (inactive). Also, the activity, negative = inhibition in assay [4] was -4.41% (inactive). Further, in assay [7], the result was inactive.
With `O=c1[nH]c(=O)c2nc3ccccc3nc2[nH]1`, the activity change, negative = inhibition was -6.22% (inactive) in assay [8] and 0.27% (inactive) in assay [3]. For the same molecule, the results for the Potency in assay [2], in assay [5] and in assay [6] were 12.6 µM (active), > 46 µM (inactive) and > 46 µM (inactive), respectively. Besides, in assay [7], the outcome was inactive.
With `Cc1nc(N=Nc2cc(S(=O)(=O)O)c3cc([N+](=O)[O-])cc(S(=O)(=O)O)c3c2)c(COP(=O)(O)O)c(C=O)c1O`, the results for the activity change, negative = inhibition in assay [8] and in assay [3] were -0.539% (inactive) and 2.42% (inactive), respectively. Also, the values for the Potency in assay [2] and in assay [5] were 39.8 µM (active) and > 46 µM (inactive), respectively. Further, the result in assay [7] was inactive.
As to `CCCCCCCCCCCCCCSCC(=O)O`, the activity change, negative = inhibition in assay [8] was -3.84% (inactive). For the same molecule, the Potency result in assay [2] is “inactive”. The activity, negative = inhibition in assay [4] was -3.53% (inactive). For the same molecule, the Potency in assay [5] and in assay [6] was > 46 µM (inactive) in each case. Also, the molecule was called inactive in assay [7].
Regarding `CCCOC(=O)c1c(-c2ccccc2)nc(CC)c(C(=O)SCC)c1CCC`, the activity change, negative = inhibition in assay [8] was 2.66% (inactive). Also, the Potency in assay [2] is 10 µM (active); in assay [5] it was > 46 µM (inactive); in assay [6], > 46 µM (inactive). In assay [4], the activity, negative = inhibition was -19.4% (inactive).
